# Gal4-VP16 FLuc – counter-screen for ROR gamma inhibitors: Gal4-VP16 reporter; Potency, µM (highest dose often 53.6 µM), without a hit: top-dose activity, negative = inhibition, hits mostly inhibitors; Drosophila S2 Gal4-VP16 UAS-luciferase, luminescence, 20 h; AID 2546; 3.5% of 310,000 active;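 note: Gal4-VP16 expression switched on by copper sulfate through the metallothionein promoter; potency is the fitted concentration of half-maximal effect; nearly all actives have a fitted effect of over 50% in size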
# IL-1B inflam inh – inhibitors of inflammasome signaling (IL-1 beta secretion). THP-1 LPS/ATP IL-1B secretion, AlphaLISA, 16 h; active compounds read low. activity change, % at 57.5 µM. 4.7% of 360,000 active. AID 743279; in the data active = activity change below about -50%; inconclusive = mostly about -30% to -49%
#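 Secreted IL-1B measured by AlphaLISA bead assay after 16 h compound exposure of THP-1 cells; compounds (final up to 57.5 uM) added 1 h before LPS (250 ng/mL) and ATP (1.25 mM) stimulation; lower signal means less secretion.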
# LDHA block – inhibitors of human lactate dehydrogenase A | P00338 | purified LDHA, NADH/diaphorase-resazurin fluorescence; active compounds read low | activity change, % (values are at about 110 or 230 µM) | 0.15% of 480,000 active | AID 1347041; in the data active = activity change below about -30%; inconclusive = mostly about -25% to -30%;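 note: plate controls were DMSO wells for no effect and wells without enzyme for full effect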
#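 Human LDH5 at 2 nM final in Tris HCl pH 7.4 with 0.06 mM NADH and 0.2 mM pyruvate, reacted 5 minutes at room temperature. Remaining NADH coupled via diaphorase/resazurin; resorufin fluorescence read at 0 and 20 minutes, normalized to enzyme-free and DMSO wells.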
# RORgamma inh – blocks mouse ROR gamma transcriptional activity. P51450. Drosophila S2 Gal4-RORgamma UAS-luciferase reporter, 20 h. Potency, µM (top dose mostly 53.6 µM), for inactives: at the highest dose activity change, negative = inhibition, usual class: inhibitors. 5.4% of 310,000 active; note: potency is the fitted concentration of half-maximal effect; nearly all actives have a fitted effect of over 60% in size
# Target sequence (P51450 whole entry, looked up, the tested form may be a part): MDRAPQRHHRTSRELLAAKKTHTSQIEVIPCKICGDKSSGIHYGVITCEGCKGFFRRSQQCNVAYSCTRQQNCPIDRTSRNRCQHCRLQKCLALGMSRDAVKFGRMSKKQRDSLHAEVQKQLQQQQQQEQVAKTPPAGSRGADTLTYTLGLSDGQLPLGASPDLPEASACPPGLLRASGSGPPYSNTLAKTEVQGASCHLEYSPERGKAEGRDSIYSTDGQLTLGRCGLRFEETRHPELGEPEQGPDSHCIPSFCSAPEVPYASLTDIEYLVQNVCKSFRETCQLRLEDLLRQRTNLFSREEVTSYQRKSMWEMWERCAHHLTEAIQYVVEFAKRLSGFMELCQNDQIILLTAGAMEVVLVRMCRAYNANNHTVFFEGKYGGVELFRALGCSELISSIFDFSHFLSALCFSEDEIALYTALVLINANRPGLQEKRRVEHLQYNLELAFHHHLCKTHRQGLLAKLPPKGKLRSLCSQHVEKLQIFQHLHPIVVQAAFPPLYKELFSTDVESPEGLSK
#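 Stably transfected Drosophila Schneider cells are the test system, with ROR gamma fused to Gal4 and luciferase under UAS control; luminescence is read after 20 hr of 700 uM copper sulfate induction at ambient temperature.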
# TDP1 cell noCPT – qHTS for Inhibitors of human tyrosyl-DNA phosphodiesterase 1 (TDP1): qHTS in cells in absence of CPT; DT40 Tdp1-/- hTDP1 cells, no CPT, ATP luminescence, 48 h; Potency, µM (doses to about 46.2 µM), for the others: at the highest dose activity change, negative = growth inhibition, usual class: inhibitors; 15% of 420,000 active; AID 686978, 2013; note: potency is the fitted concentration of half-maximal effect; nearly all actives have a fitted effect of over 55% in size
#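 Chicken DT40 Tdp1-/- cells complemented with human TDP1, screened without camptothecin (DMSO vehicle only), 400 cells/well. Compounds pin-transferred, cells incubated at 37 °C for at least 48 hr. Growth read as ATP-dependent luminescence (CellTiter-Glo, 30 min at RT).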
# DT40 TDP1 CPT – growth inhibition of DT40 Tdp1-/-;hTDP1 cells with camptothecin (screen for TDP1 inhibitors); chicken DT40 Tdp1-/-;hTDP1 cells + 20 nM CPT, ATP luminescence, 48 h; Potency, µM (highest dose often 46.2 µM), for inactives: at the highest dose activity change, negative = growth inhibition, hits mostly inhibitors; 12% of 420,000 active; AID 686979; note: potency is the fitted concentration of half-maximal effect; nearly all actives have a fitted effect of over 55% in size
#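 Chicken DT40 Tdp1-/- cells stably complemented with human TDP1 were seeded at 400 cells/well in medium containing 20 nM camptothecin, exposed to pin-transferred compounds, and grown at 37 °C for at least 48 hr. Viability was read as ATP luminescence.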
# * = called active by the depositor; ? = inconclusive; . = not tested or not shown; ! = a repeat was not active; [ ] = remark or other dose. In the library only some 18% were active in any assay of this set; here they are far more common. Unless noted, calls come from the whole dose curve; as a rule, active = well fitted curve in the direction sought with a large enough effect; inconclusive = small, poorly fitted or top-dose-only effect, or another doubt; inactive = no such curve, though single readings can be large; an effect the other way counts as inactive or inconclusive. Unless noted, % is set by controls: 0 for no effect and ±100 for the full control effect.
SMILES,Gal4-VP16 FLuc,IL-1B inflam inh,LDHA block,RORgamma inh,TDP1 cell noCPT,DT40 TDP1 CPT
S=c1[nH]nc(-c2ccco2)n1-c1cccc2ccccc12,13µM*,52,4,7.9µM*,-3%,2%
CCOC(=O)c1cc(CC)sc1/N=C/C1C(=O)NC(=S)NC1=O,-2%,16,-3,-6%,2%,-1%
Cc1cccc(/C=C/c2nc3ccccc3c(=O)n2-c2cccc(O)c2)c1,.,.,12,.,.,.
C[C@H]1CN([C@@H](C)CO)C(=O)c2cc(NC(=O)Nc3cccc4ccccc34)ccc2O[C@@H]1CN(C)Cc1ccc(-c2ccccc2)cc1,.,1,0,.,16µM*,23µM*
COc1cc(C)cc2oc(=O)c(CC(=O)N3CCN(CCc4ccccn4)CC3)c(C)c12,.,.,2,.,.,.
Nc1cc(Cl)c2nonc2c1[N+](=O)[O-],2.8µM*,-102*,16,2µM*,0.65µM*,0.73µM*
COc1cccc(-c2nc3cc4c(cc3cc2CN(C(=O)c2cccs2)C2CC2)CCC4)c1OC,.,.,.,.,16µM*,?
CN(C)C/C=C(/c1ccc(Br)cc1)c1cccnc1,-8%,-20,2,4%,12µM*,30µM*!
O=c1c(O)c(-c2ccc(O)c(O)c2)oc2c(O)c(O)cc(O)c12,-16%,.,.,-14%,?,18µM*
COc1ccc(CCNCc2ccccc2C)cc1,.,.,1,.,.,.
CC12Cc3cn[nH]c3C=C1CCC1C2CCC2(C)C1CCC2(C)O (stereo unspecified),.,-91*,-4,.,?,?
COc1cc2nc(CN3CC=C(c4ccccc4)CC3)[nH]c(=O)c2cc1OC,.,-24,4,.,18µM*,?
CCCCn1nnnc1C(C1CC1)N1CCC2(CC1)C(=O)NCN2c1ccccc1 (stereo unspecified),.,3,-1,.,?,?
CCN(CC)P(=O)(Nc1ccc([N+](=O)[O-])cc1)c1c(C)nn(CCC#N)c1NC(=O)c1ccc(Cl)cc1Cl (stereo unspecified),-7%,-7,-4,?,23µM*,18µM*
CCN1C[C@@]2(COC)[C@H]3[C@@H](OC)[C@H]4C1[C@@]3([C@H](OC)C[C@@H]2O)[C@H]1C[C@@]2(O)[C@@H](OC(=O)c3ccccc3)[C@@H]1[C@@]4(OC(C)=O)[C@H](O)[C@@H]2OC,9%[17 µM],.,.,-3%[16.9 µM],.,.
O=C1CN=C(c2ccccc2Cl)c2cc(Cl)ccc2N1Cc1cccc(Cl)c1,.,.,-6,.,?,21µM*
CN1CCC2(CC1)N1CC3(C)CN2CC(C)(C1)C3=O,.,.,4,.,.,.
CCn1nc(/C=C/c2ccccc2)nc2c(=O)n(C)c(=O)nc1-2,2%,-110*,50,28%,2.1µM*,1.6µM*
O=C(CCl)NCNC(=O)CCl,.,.,11,.,.,.
C=C1[C@@H](O)C2C=CC[C@H](C)C(=O)[C@@](C)(O)C=C[C@@H](OC(C)=O)[C@@]23C(=O)N[C@H](Cc2ccccc2)[C@@H]3[C@@H]1C (stereo partly specified),10%,.,.,?,0.24µM*,0.27µM*
COc1nc2ccccc2c(=O)n1-c1ccc(Cl)cc1,-5%,17,0,26%,-25%,?
CCN(CC)CCSc1nc2ccccc2c(=O)n1-c1ccc(Cl)cc1,.,.,-2,.,21µM*,7.3µM*
c1ccc2c(c1)[IH]c1ccccc1-2,.,-94*,-4,.,0.052µM*,0.052µM*
CC(Sc1ncnc2sccc12)C(=O)Nc1ccc(S(=O)(=O)N2CCOCC2)cc1 (stereo unspecified),.,15,-11,.,-33%,?
Cc1cc(/C=C2\C(=O)NC(=O)N(c3ccc(Cl)cc3)C2=O)c(C)n1-c1cccc(C(=O)O)c1,2%,1,-11,-1%,15%,6%
SMILES,Gal4-VP16 FLuc,IL-1B inflam inh,LDHA block,RORgamma inh,TDP1 cell noCPT,DT40 TDP1 CPT
Cc1ccc2oc(=O)n(CCC(=O)Nc3ccc(N4CCOCC4)cc3)c2c1,-3%,-7,-6,12%,?,-2%
CCOc1ccccc1CN1CCN(c2cccc(C)c2C)CC1,.,.,4,.,.,.
Cc1cc(C)c(Cn2c3ccccc3c3cnn(CC(=O)NCc4ccc(Cl)cc4)c(=O)c32)c(C)c1,.,.,-10,.,23µM*,?
COc1ccccc1-n1c(-c2ccccc2Cl)nc2ccccc2c1=O,24%,0,-2,0%,15µM*,?
COc1cc2c(c(OC)c1OC)-c1ccc(OC)c(=O)cc1[C@H](NC(C)=O)CC2,-5%,.,.,-43%,0.06µM*,0.094µM*
C#CC1(O)CCC2C3CCC4=CC(=O)CCC4=C3C=CC21C (stereo unspecified),.,3,20,.,15µM*,8.2µM*
CN(C)C(=O)Oc1ccc([N+](=O)[O-])cc1,12%,11,-6,-4%,13%,11%
Cc1ccc2c(c1)Sc1ccc(C)cc1S2,.,.,-8,.,.,.
CC(=O)OC1CC(OC(C)=O)[C@]2(C)C(CC(OC(C)=O)[C@]3(C)C2CC[C@@]2(C)C(c4ccoc4)C(=O)C4O[C@]432)C1(C)C (stereo partly specified),5%,.,.,?,?,?
CCOc1cc(/C=C2/C(=O)NC(=O)N(c3ccc(CC)cc3)C2=O)ccc1OC(=O)c1cccs1,-7%,3,-20,-2%,29µM*,-7%
C=C1C(C)C2C(Cc3ccccc3)NC(=O)C23OC(=O)/C=C/C(O)CCCC(C)C/C=C/C3C1O (stereo unspecified),.,22,-5,.,2.1µM*,1.5µM*
COC(=O)C1=C(c2ccc(OCc3ccccc3)cc2)C[C@@H]2CC[C@H]1N2C(=O)NCc1ccc2[nH]ccc2c1,.,-4,-3,.,?,?
Clc1nc(Cl)nc(Nc2ccccc2Cl)n1,-3%,.,.,-14%,.,.
Cc1cc(C(=O)C[N+]23CCN(CC2)CC3)c(C)n1-c1ccc(Br)cc1,0%,-26,-8,14%,-13%,1%
COC(=O)C1=C(c2ccccc2OCc2ccccc2)C[C@@H]2CC[C@H]1N2C(=O)NCCOc1ccc(OC)cc1,.,0,-6,.,?,?
Cc1ccc2c(c1)C1CN(C)CCC1N2 (stereo unspecified),.,.,.,.,?,6%
CC1Cc2c(cnc3c2CN(C)CC3)CO1 (stereo unspecified),3%[10 µM],.,.,-9%[10 µM],.,.
c1ccc2c(CNC3CCCCC3)c[nH]c2c1,-22%,?,-4,-26%,6.3µM*,2.5µM*
COC(=O)c1nc(-c2ccc3c(n2)C(=O)C(N)=C(OC)C3=O)c(N)c(-c2ccc(OC)c(OC)c2O)c1C,4%,-55*,28,-13%,0.92µM*,0.46µM*
O=C(O)c1[nH]n(-c2ccc(S(=O)(=O)O)cc2)c(=O)c1N=Nc1ccc(S(=O)(=O)O)cc1,.,.,-4,.,?,?

# Screening results deposited in PubChem by National Center for Advancing Translational Sciences (NCATS).
